Assay results taken from PubChem BioAssay AID1159580 (chemical genetic matrix, 2015).
Screen size: about 5,500 compounds; about 2,000 (36%) were called active. About 18% were inconclusive and are not listed. No stated cut-off is given here; in the data, active means normalized growth mostly below about 0.91 (no sharp cut-off); inconclusive means no clear call, values can overlap the other calls; inactive means mostly above about 0.92. Some of the results follow.

Assay: chemical genetic growth profiling, strain panel (AID 1159580);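 further: tested at 20 µM; growth read once vehicle control cultures reached saturation at 30 °C; 1 = growth at the plate median or of vehicle wells; lower values mean less growth of the strain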
Conditions: growth OD

Measured: normalized growth

CC1(C)C(C(Cl)Cl)C2(Cl)C(Cl)C(Cl)C1(Cl)C2(Cl)Cl (centres undefined)
inactive: S. cerevisiae deletion strains, locus YJR043C, strain POL32, hits give low values 0.978 | S. cerevisiae deletion strains, locus YJR075W, strain HOC1, hits give low values 0.985 | S. cerevisiae deletion strains, locus YKL009W, strain mrt4, hits give low values 0.965 | S. cerevisiae deletion strains, locus YKL068W, hits give low values 0.983 | S. cerevisiae deletion strains, locus YKL085W, strain MDH1 (second series), hits give low values 0.973 | S. cerevisiae deletion strains, locus YKL085W, strain MDH1, hits give low values 0.973 | S. cerevisiae deletion strains, locus YKL160W, strain elf1, hits give low values 0.969 | S. cerevisiae deletion strains, locus YKL190W, strain CNB1, hits give low values 0.997 | S. cerevisiae deletion strains, locus YKR001C, strain vps1, hits give low values 0.964 | S. cerevisiae deletion strains, locus YKR026C, strain gcn3, hits give low values 0.989 | S. cerevisiae deletion strains, locus YKR091W, strain srl3, hits give low values 0.985 | S. cerevisiae deletion strains, locus YLL001W, strain dnm1, hits give low values 0.994 | S. cerevisiae deletion strains, locus YLL026W, hits give low values 0.981 | S. cerevisiae deletion strains, locus YLL041C, strain sdh2, hits give low values 0.989 | S. cerevisiae deletion strains, locus YLR027C, strain aat2, hits give low values 0.97 | S. cerevisiae deletion strains, locus YLR039C, strain RIC1, hits give low values 0.883 | S. cerevisiae deletion strains, locus YLR058C, strain SHM2, hits give low values 0.983 | S. cerevisiae deletion strains, locus YLR102C, strain apc9, hits give low values 0.979 | S. cerevisiae deletion strains, locus YLR221C, strain rsa3, hits give low values 0.961 | S. cerevisiae deletion strains, locus YLR258W, strain gsy2, hits give low values 0.975 | S. cerevisiae deletion strains, locus YLR262C, strain YPT6, hits give low values 0.884 | S. cerevisiae deletion strains, locus YLR268W, strain sec22, hits give low values 0.97 | S. cerevisiae deletion strains, locus YLR320W, strain mms22, hits give low values 0.878 | S. cerevisiae deletion strains, locus YLR330W, strain CHS5, hits give low values 0.991 | S. cerevisiae deletion strains, locus YLR342W, strain FKS1 (second series), hits give low values 0.913 | S. cerevisiae deletion strains, locus YLR342W, strain FKS1, hits give low values 0.964 | S. cerevisiae deletion strains, locus YLR357W, strain rsc2, hits give low values 0.993 | S. cerevisiae deletion strains, locus YLR370C, strain arc18, hits give low values 0.991 | S. cerevisiae deletion strains, locus YLR371W, strain rom2, hits give low values 0.968 | S. cerevisiae deletion strains, locus YLR384C, strain iki3, hits give low values 0.974 | S. cerevisiae deletion strains, locus YLR418C, strain cdc73, hits give low values 0.879 | S. cerevisiae deletion strains, locus YML016C, strain PPZ1, hits give low values 0.986 | S. cerevisiae deletion strains, locus YML032C, strain rad52, hits give low values 0.956 | S. cerevisiae deletion strains, locus YML120C, strain ndi1, hits give low values 0.983 | S. cerevisiae deletion strains, locus YML124C, strain tub3, hits give low values 0.976 | S. cerevisiae deletion strains, locus YMR058W, strain fet3, hits give low values 0.991 | S. cerevisiae deletion strains, locus YMR078C, strain ctf18, hits give low values 0.953 | S. cerevisiae deletion strains, locus YMR125W, strain sto1, hits give low values 0.995 | S. cerevisiae deletion strains, locus YMR129W, hits give low values 0.972 | S. cerevisiae deletion strains, locus YMR205C, strain PFK2, hits give low values 0.883 | S. cerevisiae deletion strains, locus YMR223W, strain ubp8, hits give low values 0.963 | S. cerevisiae deletion strains, locus YMR231W, strain pep5, hits give low values 0.977 | S. cerevisiae deletion strains, locus YMR263W, strain SAP30, hits give low values 0.988 | S. cerevisiae deletion strains, locus YMR307W, strain GAS1, hits give low values 0.967 | S. cerevisiae deletion strains, locus YNL067W, strain RPL9B, hits give low values 0.993 | S. cerevisiae deletion strains, locus YNL128W, strain TEP1, hits give low values 0.992 | S. cerevisiae deletion strains, locus YNL153C, strain GIM3, hits give low values 0.988 | S. cerevisiae deletion strains, locus YNL209W, strain ssb2, hits give low values 0.979 | S. cerevisiae deletion strains, locus YNL233W, strain BNI4, hits give low values 0.999 | S. cerevisiae deletion strains, locus YNL248C, strain rpa49, hits give low values 0.99 | S. cerevisiae deletion strains, locus YNL250W, strain rad50, hits give low values 0.95 | S. cerevisiae deletion strains, locus YNL271C, strain bni1, hits give low values 0.975 | S. cerevisiae deletion strains, locus YNL298W, strain CLA4, hits give low values 0.958 | S. cerevisiae deletion strains, locus YNL322C, strain KRE1 (second series), hits give low values 0.979 | S. cerevisiae deletion strains, locus YNL322C, strain KRE1, hits give low values 0.987 | S. cerevisiae deletion strains, locus YNR049C, strain mso1, hits give low values 0.985 | S. cerevisiae deletion strains, locus YNR052C, strain pop2, hits give low values 0.963 | S. cerevisiae deletion strains, locus YOL006C, strain TOP1, hits give low values 0.926 | S. cerevisiae deletion strains, locus YOL012C, strain htz1 1.18 | S. cerevisiae deletion strains, locus YOL147C, strain pex11, hits give low values 0.973 | S. cerevisiae deletion strains, locus YOR001W, strain rrp6, hits give low values 0.995 | S. cerevisiae deletion strains, locus YOR061W, strain CKA2, hits give low values 0.992 | S. cerevisiae deletion strains, locus YOR069W, strain VPS5, hits give low values 0.985 | S. cerevisiae deletion strains, locus YOR070C, strain gyp1, hits give low values 0.991 | S. cerevisiae deletion strains, locus YOR080W, strain dia2, hits give low values 0.974 | S. cerevisiae deletion strains, locus YOR083W, strain WHI5, hits give low values 0.982 | S. cerevisiae deletion strains, locus YOR106W, strain vam3, hits give low values 0.95 | S. cerevisiae deletion strains, locus YOR136W, strain idh2, hits give low values 0.978 | S. cerevisiae deletion strains, locus YOR144C, strain elg1, hits give low values 0.967 | S. cerevisiae deletion strains, locus YOR184W, strain ser1, hits give low values 0.879 | S. cerevisiae deletion strains, locus YOR265W, strain rbl2, hits give low values 0.98 | S. cerevisiae deletion strains, locus YOR270C, strain vph1, hits give low values 0.922 | S. cerevisiae deletion strains, locus YOR290C, strain snf2, hits give low values 0.977 | S. cerevisiae deletion strains, locus YOR316C, strain cot1, hits give low values 0.973 | S. cerevisiae deletion strains, locus YPL051W, strain arl3, hits give low values 0.937 | S. cerevisiae deletion strains, locus YPL055C, strain LGE1, hits give low values 0.981 | S. cerevisiae deletion strains, locus YPL078C, strain atp4, hits give low values 0.988 | S. cerevisiae deletion strains, locus YPL106C, strain sse1, hits give low values 0.984 | S. cerevisiae deletion strains, locus YPL240C, strain hsp82, hits give low values 0.982 | S. cerevisiae deletion strains, locus YPL241C, strain CIN2, hits give low values 0.988 | S. cerevisiae deletion strains, locus YPR119W, strain clb2, hits give low values 0.973 | S. cerevisiae deletion strains, locus YPR141C, strain kar3, hits give low values 0.963 | S. cerevisiae deletion strains, locus YPR163C, strain tif3, hits give low values 0.946 | S. cerevisiae deletion strains, locus YPR167C, strain met16, hits give low values 0.978 | S. cerevisiae deletion strains, strain wtn01, hits give low values 0.966 | S. cerevisiae strains, strain wild type, hits give low values 0.986
active: S. cerevisiae deletion strains, locus YLR262C, strain YPT6 (second series), hits give low values 0.817 | S. cerevisiae deletion strains, locus YNL071W, strain lat1, hits give low values 0.834 | S. cerevisiae deletion strains, locus YNL307C, strain MCK1, hits give low values 0.778
